Screens: PubChem BioAssay, The Scripps Research Institute Molecular Screening Center
Rows were chosen to be rich in hits. Some 3.5% of all compounds tested hit in one or more screens of this group.
GPR151 ag: activators of human GPR151, primary screen, cell-based, PathHunter beta-arrestin, luminescence | activation, % at 11.2 µM | PathHunter beta-arrestin GPR151 cells | AID 1508602, 2020 | actives 1% (n = 650,000); in the data active = activation above about 4.9%;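 note: 0% = median of compound wells and 100% = cells with positive control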
Target sequence (Q8TDV0 whole entry, looked up): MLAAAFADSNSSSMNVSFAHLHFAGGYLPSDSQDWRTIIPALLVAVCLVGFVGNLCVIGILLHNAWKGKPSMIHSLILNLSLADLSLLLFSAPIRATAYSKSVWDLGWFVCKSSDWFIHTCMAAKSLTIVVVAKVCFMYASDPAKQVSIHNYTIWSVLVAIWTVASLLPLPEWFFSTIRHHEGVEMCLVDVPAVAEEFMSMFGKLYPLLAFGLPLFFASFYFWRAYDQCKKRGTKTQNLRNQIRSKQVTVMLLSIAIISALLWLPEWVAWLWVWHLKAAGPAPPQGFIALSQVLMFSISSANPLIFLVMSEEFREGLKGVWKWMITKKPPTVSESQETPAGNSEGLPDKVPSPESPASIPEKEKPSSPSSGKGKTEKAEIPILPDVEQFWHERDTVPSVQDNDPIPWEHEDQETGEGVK
MITF inh: MITF inhibitors, primary screen, biochemical, AlphaScreen, human; Microphthalmia-associated transcription factor (Homo sapiens), O75030; AlphaScreen MITF homodimerization, bead proximity signal; inhibition, % at 2.6 µM; actives 0.91% (n = 650,000); AID 1259374, 2018; in the data active = inhibition above about 50%;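 note: 0% = vehicle wells with protein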
FBW7 act: FBW7 E3 ligase activators, primary screen, biochemical, AlphaScreen, human; actives 0.13% (n = 650,000); normalized activity (activation), % at 26.1 µM; F-box/WD repeat-containing protein 7 (Homo sapiens), Q969H0; AlphaScreen FBW7–phospho-cyclin E peptide binding, activator screen; in the data active = normalized activity above about 1.9%;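 note: purified mutant Fbw7 with reduced substrate affinity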
TEAD-YAP inh: TEAD-YAP interaction inhibition, primary screen, TEAD-YAP interaction inhibitor project, luminescence, HEK-TIYL cells | TEAD-Gal4/YAP UAS-luciferase luminescence | inhibition, % at 9.12 µM | actives 1.4% (n = 640,000) | AID 1259422, 2018; in the data active = inhibition above about 32%;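 note: 0% = median of test compound wells and 100% = reference inhibitor wells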
MITF inh conf: MITF inhibitors, retest of hits, confirmation, biochemical, AlphaScreen, triplicate; inhibition, % at 2.6 µM; shares compounds with MITF inh; AlphaScreen MITF homodimerization, biotin/His-MITF beads; actives 16% (n = 4,700);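 active = inhibition above a cutoff derived from the DMSO control wells, cut at about 28% in these data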;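 note: 0% = MITF dimer wells with DMSO only; inhibitors lower the bead chemiluminescence by keeping MITF from dimerizing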
AlphaScreen DR: AlphaScreen optical interference compounds, dose response, counter-screen, biochemical, HTS; shares compounds with MITF inh; AlphaScreen optical interference counterscreen, cell-free; IC50, µM; actives 6% (n = 480); AID 1259373, 2018; call rule not given here
AlphaScreen intf2: AlphaScreen optical interference compounds, counter-screen for MITF inhibitor project, biochemical, triplicate; shares compounds with MITF inh; LysRS AlphaScreen counterscreen, signal interference; inhibition, % at 2.6 µM; actives 7.6% (n = 4,700);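 active = inhibition above a cutoff derived from the DMSO control wells, cut at about 30% in these data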
An asterisk follows results filed as active; . = no result shown.

SMILES	GPR151 ag	MITF inh	FBW7 act	TEAD-YAP inh	MITF inh conf	AlphaScreen intf2	others
COc1ccc(CN2CCN(Cc3ccccc3[N+](=O)[O-])CC2)c(OC)c1	-1.4	52.2*	0.2	-3.6	5.3	11.5
O=C(CN1CCCCC1)Nc1ccccc1N1CCOCC1	1.0	59.5*	0.1	-8.0	3.8	17.4
O=C(CN1CCN(Cc2ccccc2)CC1)Nc1ccc(-c2nc3cc(NC(=O)CN4CCN(Cc5ccccc5)CC4)ccc3o2)cc1	1.0	-7.0	0.0	15.6	.	.
Cc1cc(=O)n2nc(N3CCCC3C(=O)Nc3cccc(C)c3C)sc2n1 (centres undefined)	-1.0	9.6	-0.2	2.1	.	.
CC(C)NC1CCN(c2ccc(C(=O)NC(C)c3ccccc3)cc2)CC1 (centres undefined)	-1.5	-6.8	-0.2	-13.7	.	.
CC(=O)n1c2c(c3ccccc31)OC(N)=C(C#N)C2c1ccc(F)cc1 (centres undefined)	0.7	-3.9	0.0	6.2	.	.
COc1cc(C)c2c(c1C=O)Oc1c(c(C)c(O)c3c1C(O)OC3=O)OC2=O (centres undefined)	-2.3	74.0*	-0.2	-18.1	83.7*	1.7	AlphaScreen DR=>6.48
O=C(O)/C=C/C(=O)Nc1nc(-c2ccc(Br)cc2)cs1	-1.0	-3.4	-0.1	-1.7	.	.
COc1cccc(CNC(=O)c2ccc(CS(=O)c3ccc(Br)cc3)o2)c1 (centres undefined)	-1.4	10.7	0.2	-5.5	.	.
COCCN1CCN(Cc2nc(-c3ccccn3)no2)CC1	-0.4	11.1	0.0	-6.2	.	.
Cc1cc(C)nc(N2CCC(CNS(=O)(=O)c3ccc4ccccc4c3)CC2)n1	-1.7	1.2	0.3	1.6	.	.
COc1ccc2ccccc2c1CN1CCSCC1	-0.1	54.0*	0.1	13.8	-6.0	-4.7
O=C(c1ccco1)N1CCN(Cc2ccccc2Br)CC1	0.2	60.4*	-0.4	-40.2	6.5	13.8
CCc1ccc(NC(=O)CSc2ncnc3ccccc23)cc1	2.6	3.9	0.5	2.3	.	.
CN(Cc1ccccc1)c1cc(-c2ccccn2)nc(-c2ccccn2)n1	3.3	79.1*	-1.0	40.1*	37.2*	81.3*
N#Cc1ccc(NN2C(=O)c3ccccc3C2=O)c([N+](=O)[O-])c1	1.0	-0.3	0.0	8.9	.	.
CCc1ccc(NC(=O)Nc2nnc(N3CCC(C)CC3)s2)cc1	1.8	7.6	0.1	5.6	.	.
CCN(CCn1cccn1)Cc1c(C(=O)N(C)Cc2ccccc2)nc2ccccn12	-0.2	-7.7	0.1	-3.1	.	.
O=C(/C=C/c1ccco1)NC(=S)Nc1ccc(Cl)c(C(=O)O)c1	0.1	75.6*	-0.2	-1.8	64.2*	10.5	AlphaScreen DR=>6.48
COc1cc(CN2CCN(C3CCCC3)CC2)cc(OC)c1OC	3.1	64.6*	0.1	10.8	28.1*	21.2	AlphaScreen DR=>6.48
O=C(NCC(c1cccs1)N1CCc2ccccc2C1)c1ccco1 (centres undefined)	-1.0	1.7	0.0	0.9	.	.
O=C(NCC1CCCO1)C1CCN(Cc2c[nH]c3ccccc23)CC1 (centres undefined)	-0.2	55.0*	-0.2	-6.0	-15.0	-10.1
CC1CCCCN1CC(=O)Nc1ccccc1N1CCCCC1 (centres undefined)	0.9	52.5*	-0.1	-5.0	6.4	11.7
O=[N+]([O-])c1ccc(N/N=C/c2ccco2)c(S(=O)(=O)N2CCOCC2)c1	0.1	63.4*	0.2	-5.1	33.4*	-0.9	AlphaScreen DR=>6.48
CCOC(=O)c1c(NC(=O)C(C)Sc2nnc(CNC(=O)c3cccc(OC)c3)n2-c2cccc(C)c2)sc2c1CCC2 (centres undefined)	-0.2	-2.6	-0.1	2.6	.	.
NC(=O)n1c(CCC(=O)O)nc2sc3c(c2c1=O)CCC3	-0.4	77.7*	-0.3	-9.7	72.7*	-7.3	AlphaScreen DR=>6.75
Cc1cccc(CN2CCN(S(=O)(=O)c3ccccc3[N+](=O)[O-])CC2)c1	-0.2	59.1*	0.0	5.1	45.5*	9.6	AlphaScreen DR=>5.08
CCCn1c(-c2ccc(OC)cc2)nc2c(c(=O)c3ccccc3n2C)c1=O	-0.4	90.0*	-0.1	-10.9	-7.5	-4.2
NC(=O)c1cc(NC(=O)COC(=O)COc2cccc(C(F)(F)F)c2)cc(C(N)=O)c1	1.0	53.1*	0.1	0.8	48.5*	2.9	AlphaScreen DR=>6.49
COCCCNCCCOc1ccc(Cl)cc1C(C)(C)C	-0.1	48.1	-0.1	-10.4	.	.
